Results published in PubChem BioAssay (NCATS).
“And” between values parts separate entries of the source, which are not always exact repeats. Equal entries are not always repeated. Records with an inconclusive call do not appear. The source made the active and inactive calls. Unless noted, calls come from the whole dose curve; as a rule, active = well fitted curve in the direction sought with a large enough effect; inconclusive = small, poorly fitted or top-dose-only effect, or another doubt; inactive = no such curve, though single readings can be large; an effect the other way counts as inactive or inconclusive.

Assays:
[1] = Cell Viability - HepG2 (AID 433; calls by dose curve;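 note: potency is the fitted concentration of half-maximal effect; cells exposed to compound for 40 hours; potency for ATP loss meaning cytotoxicity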); conditions: qHTS
How it was run: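 Read-out is luciferase-based quantitation of cellular ATP as a measure of viable HepG2 cells after 40 h treatment at 37 °C. Signal decrease is scaled between DMSO-only and 100 uM tamoxifen controls, with AC50 fitted by the Hill equation.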

[2] = Cell Viability - Renal Proximal Tubule (AID 545); conditions: renal proximal tubule cells viability, primary cells of rat origin; at 91.7 µM (top of the series);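 note: cells exposed to compound for 40 hours; nearly all actives have a fitted effect of over 40% in size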
How it was run: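 Luminescent ATP signal (CellTiter-Glo) served as the viability read-out after 40 hr compound exposure of freshly isolated rat proximal tubule cells at 37 °C. Concentration-dependent ATP loss was fitted with the Hill equation to give AC50.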

[3] = Cellular Toxicity (caspase-3) SK-N-SH (AID 661); conditions: SK-N-SH caspase-3 activation, qHTS, DMSO as zero, staurosporine as full; series mostly up to 91.7 µM;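 note: cells exposed to compound for 16 hours; 0% = DMSO basal and 100% = 10 µM staurosporine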
How it was run: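 Caspase 3/7 activation was read by luminogenic substrate cleavage after 16 hour treatment of SK-N-SH cells. Signal was scaled between DMSO and 10 uM staurosporine, and concentration-response data were fitted with the Hill equation for AC50.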

[4] = Cell Viability - LYMP2-004 (AID 966); conditions: LYMP2-004 lymphoblastoid cell viability, qHTS; series mostly up to 92.2 µM; note: nearly all actives have a fitted effect of over 65% in size; note: potency is the fitted concentration of half-maximal effect;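 for activity change, negative = cytotoxicity: plate controls were DMSO only for no effect and tetraoctylammonium bromide control for full effect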
How it was run: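 AC50 values come from Hill modelling of concentration-dependent loss of intracellular ATP, measured by CellTiter-Glo luminescence. Human LYMP2-004 lymphoblastoid cells (2500/well) were exposed to compound for 24 h at 37 C.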

[5] = Cell Viability - LYMP2-023 (AID 975); conditions: LYMP2-023 lymphoblastoid cell viability; series mostly up to 92.2 µM; note: nearly all actives have a fitted effect of over 55% in size; note: potency is the fitted concentration of half-maximal effect;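 for activity change, negative = cytotoxicity: cellular ATP measured by luciferase luminescence as viability proxy; plate controls were DMSO only for no effect and 92 µM tetraoctylammonium bromide control for full effect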
How it was run: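 Intracellular ATP, read by CellTiter-Glo luminescence, reports viability after 24 hr compound exposure at 37 C. 2500 lymphoblastoid cells/well (LYMP2-023) seeded 5 hr beforehand; Hill fits give AC50; positive control tetraoctylammonium bromide.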

[6] = Cell Viability - LYMP2-012 (AID 982); conditions: LYMP2-012 lymphoblastoid cell viability qHTS; series mostly up to 92.2 µM;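 note: cellular ATP by luciferase luminescence where a drop means cytotoxicity; cells exposed to compound for one day before reading; 0% = DMSO only and full loss = 92 µM tetraoctylammonium bromide; nearly all actives have a fitted effect of over 55% in size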
[7] = molecular target: Bile acid receptor (Homo sapiens) (UniProt Q96RI1); assay: qHTS assay for small molecule antagonists of farnesoid X receptor signaling (AID 588526; calls by dose curve; note: % is set by controls: 0 for no effect and ±100 for the full control effect); conditions: HEK293T FXR-UAS-bla, beta-lactamase ratio, antagonist mode; series mostly up to 76.7 µM
How it was run: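 Antagonist mode: titrated compounds tested against chenodeoxycholic acid stimulation (normalized to 50 uM CDCA and DMSO) in GeneBLAzer HEK293T cells for 16 h. Beta-lactamase read by CCF4 fluorescence; IC50 from Hill fits.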

[8] = qHTS assay for small molecule antagonists of peroxisome proliferator-activated receptor delta signaling (AID 588535; active = well fitted inhibition curve with a large enough effect in the signal ratio, with a control signal flat, not every such curve was filed as active; the % refers to the signal ratio;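 for max response: cells co-treated with a PPAR-delta agonist as stimulator during compound exposure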); conditions: HEK293T PPARd-UAS-bla, beta-lactamase FRET ratio, 18 h; 460 nm channel
How it was run: (§1)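 Fluorescence from CCF4-loaded GeneBLAzer PPAR-delta-UAS-bla HEK293T cells (2 hrs RT loading) quantified reporter inhibition after an 18 hr, 37 C compound exposure across a titration.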

[9] = molecular target: Peroxisome proliferator-activated receptor delta (Homo sapiens) (UniProt Q03181); assay: as above; conditions: HEK293T PPARd-UAS-bla, beta-lactamase FRET ratio, 18 h; series mostly up to 76.7 µM
How it was run: as §1

[10] = molecular target: Peroxisome proliferator-activated receptor gamma (Homo sapiens) (UniProt P37231); assay: qHTS assay for small molecule antagonists of peroxisome proliferator-activated receptor gamma signaling (AID 588537; active = well fitted inhibition curve with a large enough effect in the signal ratio, with a control signal flat, not every such curve was filed as active; the % refers to the signal ratio;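 note: reporter cells co-stimulated with 50 nM rosiglitazone agonist during compound treatment; % of control where 0% means no effect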); conditions: HEK293 PPARg-UAS-bla, beta-lactamase ratio, antagonist mode; series mostly up to 76.8 µM
How it was run: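 Fluorescence at 460 and 530 nm (405 nm excitation) reported beta-lactamase cleavage of CCF4 after 2 h room-temperature loading. HEK293 reporter cells in 1% charcoal/dextran-treated FBS had received compound and rosiglitazone for 16 h.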

[11] = qHTS assay for small molecule activators of the nuclear factor-kappa B (NF-kB) signaling pathway (AID 651749; active = well fitted activation curve with a large enough effect in the signal ratio; the % refers to the signal ratio; note: % of control where 0% means no effect); conditions: NF-kB-bla ME-180 cells, beta-lactamase FRET ratio, 16 h; stronger effect = higher value
How it was run: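 In this qHTS format, compounds acting as activators increase NF-kB-driven beta-lactamase in ME-180 cells, measured as disrupted FRET after 16 hr exposure at 37C and 5% CO2.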

[12] = Cell Viability - HUV-EC-C (AID 542); conditions: HUV-EC-C endothelial cell viability, qHTS; series mostly up to 92.2 µM;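 note: cells exposed to compound for 40 hours; % is set by controls: 0 for no effect and ±100 for the full control effect; nearly all actives have a fitted effect of over 35% in size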
How it was run: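 CellTiter-Glo luminescence measured ATP loss in HUV-EC-C cells (1000/well) after 40 hr compound exposure at 37 °C, in complete culture medium. Concentration-response data were Hill-fitted to give AC50.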

[13] = Cell Viability - LYMP2-003 (AID 965); conditions: LYMP2-003 lymphoblastoid cell viability; series mostly up to 92.2 µM;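 note: cells exposed to compounds for 24 h before reading; 0% = DMSO only and full effect = 92 µM tetraoctylammonium bromide; nearly all actives have a fitted effect of over 50% in size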
How it was run: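 Seed 2500 lymphoblastoid cells/well; incubate 5 hr, 37 C; add compounds; incubate 24 hr, 37 C; add CellTiter-Glo, 30 min RT; read luminescence. AC50 from Hill fit.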

[14] = Cell Viability - LYMP2-006 (AID 978); conditions: LYMP2-006 lymphoblastoid cell viability, qHTS; series mostly up to 92.2 µM; note: % is set by controls: 0 for no effect and ±100 for the full control effect; nearly all actives have a fitted effect of over 60% in size
How it was run: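 Cells are seeded at 2500 per well and rested 5 hr at 37 C. Compounds are added across a concentration series for 24 hr at 37 C, after which ATP is quantified by luciferase luminescence.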

[15] = molecular target: Retinoic acid receptor RXR-alpha (Homo sapiens) (UniProt P19793); assay: qHTS assay for small molecule antagonists of retinoid X receptor alpha signaling (AID 588546; active = well fitted inhibition curve with a large enough effect in the signal ratio, with a control signal flat, not every such curve was filed as active; the % refers to the signal ratio;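 note: cells stimulated with 9-cis-retinoic acid as agonist; % is set by controls: 0 for no effect and ±100 for the full control effect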); conditions: HEK293T RXRa-UAS-bla, beta-lactamase ratio, antagonist mode
How it was run: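 Beta-lactamase reporter inhibition, read as CCF4 fluorescence ratio (ex 405, em 460/530 nm) after 2 h at RT. HEK293T UAS-bla cells, 2500/well, were stimulated with 9-cis-RA at 500 or 100 nM final alongside test compound for 18 h at 37 C.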

[16] = molecular target: Voltage-gated inwardly rectifying potassium channel KCNH2 (Homo sapiens) (UniProt Q12809); assay: qHTS Assay for Small Molecule Inhibitors of the Human hERG Channel Activity (AID 588834); conditions: U2OS BacMam hERG, FluxOR thallium flux fluorescence; series mostly up to 92.2 µM;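 note: top concentration of the series differs between compounds; % is set by controls: 0 for no effect and ±100 for the full control effect; lower thallium flux fluorescence means stronger hERG block; nearly all actives have a fitted effect of over 50% in size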
How it was run: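 Step 1: BacMam hERG transduction of U2OS, 4 hrs RT. Step 2: overnight 37 °C, plate 2000 cells/well, 4 hr. Step 3: FluxOR load, compound 10 min, stimulate, read fluorescence.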

[17] = qHTS assay for small molecule disruptors of the mitochondrial membrane potential - 5 hr assay (AID 651755; calls by dose curve; note: % is set by controls: 0 for no effect and ±100 for the full control effect; nearly all actives have a fitted effect of over 40% in size); conditions: JC-1-type ratio dye; series mostly up to 92.2 µM
How it was run: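 Read-out: ratiometric Mito-MPS fluorescence, green monomer (ex 490/em 535) vs red mitochondrial aggregate (ex 540/em 590). HepG2 cells treated 5 hr at 37C before 30 min dye loading.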

[18] = qHTS assay to identify small molecules that stimulate interleukin-8 (IL-8) secretion (AID 651758; active = well fitted activation curve with a large enough effect in the signal ratio; the % refers to the signal ratio; note: potency is the fitted concentration of half-maximal effect; for activation: 0% is about no effect); conditions: HTRF ratio (665/615); series mostly up to 92.2 µM
How it was run: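 Compounds are added to THP-1 cells (2000 per well) and left 16 hrs at 37 C. A labeled anti-IL-8 antibody pair is then added, and IL-8 secretion is measured by time-resolved FRET after 1-3 hrs at room temperature.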

[19] = Cellular Toxicity (caspase-3) HepG2 (AID 654); conditions: HepG2 caspase-3 activation, luminescence, 0% = DMSO only, 100% = tamoxifen; series mostly up to 92.2 µM;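 note: cells exposed to compound for 16 hours before reading; 0% = DMSO alone and 100% = caspase signal from 100 µM tamoxifen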
How it was run: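 Caspase 3/7 activation is measured as a luminescence increase (aminoluciferin substrate) after 16 h compound exposure of human hepatocarcinoma HepG2 cells. AC50 values are Hill fits, scaled between DMSO baseline and 100 uM tamoxifen stimulation.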

[20] = Cellular Toxicity (caspase-3) BJ (AID 658); conditions: BJ fibroblasts, luminescence, normalized: DMSO 0%, staurosporine 100%; series mostly up to 91.7 µM;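 note: cells exposed to compound for 16 hours; 0% = DMSO basal and 100% = 10 µM staurosporine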
How it was run: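 qHTS, BJ fibroblasts, 1000 cells/well; 5 hr preincubation, 16 hr compound, 37 °C; Caspase-Glo 3/7 reagent, 1 hr RT; luminescence. DMSO = 0%, 10 uM staurosporine = 100%. Hill-equation AC50.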

Retinoic acid receptor RXR-alpha (Homo sapiens), sequence (P19793 whole entry, looked up): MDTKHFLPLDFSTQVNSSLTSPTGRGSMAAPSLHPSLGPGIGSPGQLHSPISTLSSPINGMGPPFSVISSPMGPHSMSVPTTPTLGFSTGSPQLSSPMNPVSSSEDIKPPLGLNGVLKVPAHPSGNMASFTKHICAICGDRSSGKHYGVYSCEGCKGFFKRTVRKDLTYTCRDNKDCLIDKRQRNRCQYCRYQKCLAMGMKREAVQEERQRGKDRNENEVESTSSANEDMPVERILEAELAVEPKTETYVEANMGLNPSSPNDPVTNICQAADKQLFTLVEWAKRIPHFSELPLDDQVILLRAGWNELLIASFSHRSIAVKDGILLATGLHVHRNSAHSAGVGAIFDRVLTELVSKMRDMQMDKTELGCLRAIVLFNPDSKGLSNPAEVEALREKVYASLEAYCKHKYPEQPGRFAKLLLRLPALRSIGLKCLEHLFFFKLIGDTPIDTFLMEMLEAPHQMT
Voltage-gated inwardly rectifying potassium channel KCNH2 (Homo sapiens), sequence (Q12809 whole entry, looked up): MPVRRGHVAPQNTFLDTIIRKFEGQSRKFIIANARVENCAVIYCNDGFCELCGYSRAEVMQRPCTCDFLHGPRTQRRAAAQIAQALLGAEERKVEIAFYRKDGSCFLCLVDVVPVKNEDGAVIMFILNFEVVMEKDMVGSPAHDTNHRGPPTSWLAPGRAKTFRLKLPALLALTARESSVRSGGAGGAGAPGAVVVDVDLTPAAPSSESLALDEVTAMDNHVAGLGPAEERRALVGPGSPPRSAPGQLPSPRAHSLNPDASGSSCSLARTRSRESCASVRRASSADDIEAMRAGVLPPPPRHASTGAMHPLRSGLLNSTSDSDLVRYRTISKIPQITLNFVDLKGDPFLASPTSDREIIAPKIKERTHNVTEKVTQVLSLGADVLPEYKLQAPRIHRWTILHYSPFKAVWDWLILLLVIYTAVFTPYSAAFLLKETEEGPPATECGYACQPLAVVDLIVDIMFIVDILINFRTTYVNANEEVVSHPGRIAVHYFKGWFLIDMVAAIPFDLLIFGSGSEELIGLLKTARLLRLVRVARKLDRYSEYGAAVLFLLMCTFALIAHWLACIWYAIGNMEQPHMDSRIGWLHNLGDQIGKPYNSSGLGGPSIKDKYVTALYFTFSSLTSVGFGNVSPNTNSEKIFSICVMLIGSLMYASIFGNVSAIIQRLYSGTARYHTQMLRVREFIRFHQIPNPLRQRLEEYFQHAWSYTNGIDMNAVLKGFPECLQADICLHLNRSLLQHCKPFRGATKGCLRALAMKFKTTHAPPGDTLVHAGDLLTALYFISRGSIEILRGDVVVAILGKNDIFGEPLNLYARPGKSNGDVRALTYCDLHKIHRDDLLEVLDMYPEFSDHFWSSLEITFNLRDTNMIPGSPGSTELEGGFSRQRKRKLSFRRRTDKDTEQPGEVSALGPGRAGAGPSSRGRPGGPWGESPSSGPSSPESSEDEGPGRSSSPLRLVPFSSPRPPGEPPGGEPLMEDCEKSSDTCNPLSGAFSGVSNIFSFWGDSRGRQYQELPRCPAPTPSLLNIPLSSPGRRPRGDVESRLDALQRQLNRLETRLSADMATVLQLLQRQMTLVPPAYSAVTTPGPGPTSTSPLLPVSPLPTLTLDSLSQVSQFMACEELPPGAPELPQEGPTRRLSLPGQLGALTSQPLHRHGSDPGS
Peroxisome proliferator-activated receptor gamma (Homo sapiens), sequence (P37231 whole entry, looked up): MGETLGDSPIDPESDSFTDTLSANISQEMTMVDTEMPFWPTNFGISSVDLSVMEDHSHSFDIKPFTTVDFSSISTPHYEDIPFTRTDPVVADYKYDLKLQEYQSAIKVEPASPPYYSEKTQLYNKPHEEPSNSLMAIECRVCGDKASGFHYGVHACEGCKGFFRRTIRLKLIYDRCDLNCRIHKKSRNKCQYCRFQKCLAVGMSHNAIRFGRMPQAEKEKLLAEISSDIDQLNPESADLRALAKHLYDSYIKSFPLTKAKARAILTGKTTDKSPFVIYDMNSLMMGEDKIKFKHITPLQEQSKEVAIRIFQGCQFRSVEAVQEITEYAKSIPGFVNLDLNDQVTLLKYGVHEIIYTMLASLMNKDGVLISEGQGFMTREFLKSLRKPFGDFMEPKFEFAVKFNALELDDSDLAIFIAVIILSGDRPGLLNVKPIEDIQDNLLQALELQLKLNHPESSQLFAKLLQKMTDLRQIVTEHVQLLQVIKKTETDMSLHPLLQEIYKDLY
Peroxisome proliferator-activated receptor delta (Homo sapiens), sequence (Q03181 whole entry, looked up): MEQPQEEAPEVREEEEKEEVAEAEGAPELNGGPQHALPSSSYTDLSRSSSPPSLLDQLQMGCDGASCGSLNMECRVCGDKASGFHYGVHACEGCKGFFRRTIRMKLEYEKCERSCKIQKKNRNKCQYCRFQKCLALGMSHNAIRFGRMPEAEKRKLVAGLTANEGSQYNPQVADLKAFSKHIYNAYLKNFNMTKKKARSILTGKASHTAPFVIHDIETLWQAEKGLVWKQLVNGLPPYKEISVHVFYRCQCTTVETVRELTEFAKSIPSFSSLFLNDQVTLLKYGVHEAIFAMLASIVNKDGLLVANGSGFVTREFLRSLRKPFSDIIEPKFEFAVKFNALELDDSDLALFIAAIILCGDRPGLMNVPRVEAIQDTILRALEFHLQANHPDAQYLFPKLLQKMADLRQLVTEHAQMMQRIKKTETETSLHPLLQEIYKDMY
Bile acid receptor (Homo sapiens), sequence (Q96RI1 whole entry, looked up): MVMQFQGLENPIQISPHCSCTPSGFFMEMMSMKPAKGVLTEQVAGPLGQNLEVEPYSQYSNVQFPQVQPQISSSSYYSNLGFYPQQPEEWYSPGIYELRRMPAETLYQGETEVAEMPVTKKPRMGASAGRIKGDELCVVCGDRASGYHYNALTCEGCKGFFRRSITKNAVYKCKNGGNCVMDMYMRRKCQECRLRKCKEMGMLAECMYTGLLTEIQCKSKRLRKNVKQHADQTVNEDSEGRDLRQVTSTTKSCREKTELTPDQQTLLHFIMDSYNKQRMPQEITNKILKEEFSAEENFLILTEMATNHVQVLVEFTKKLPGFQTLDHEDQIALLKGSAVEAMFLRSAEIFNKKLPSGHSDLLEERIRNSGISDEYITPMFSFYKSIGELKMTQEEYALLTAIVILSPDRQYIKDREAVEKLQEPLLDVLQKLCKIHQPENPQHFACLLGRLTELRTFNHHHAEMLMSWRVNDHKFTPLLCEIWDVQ

Nc1ccc(Cl)cc1Cl
65.7% and 18%: max response [8]
inactive: Potency [1] > 92 µM | activity change, negative = cytotoxicity [2] -0.932% | outcome [3] | Potency [4] | Potency [5] | Potency [6] | outcome [7] | Potency [9] | outcome [10] | activation [11] 0.288% and 1.41%

CCCCCCCCO
inactive: outcome [12] | activity change, negative = cytotoxicity [2] -1.75% | outcome [3] | Potency [13] | Potency [6] | Potency [9] | outcome [10]
-13.8% and 47.8%: max response [8]

C=CCOC(=O)c1ccccc1C(=O)OCC=C
inactive: outcome [12] | Potency [13] | Potency [4] | Potency [5] | Potency [14] | outcome [7] | outcome [10] | max response [15] -2.1% and -17.2% | Potency [16] | activation [11] -0.29% and -0.27%

O=[N+]([O-])c1cccc(Cl)c1Cl
-5.68% and -3.79%: max response [8]
inactive: activity change, negative = cytotoxicity [2] -2.04% | Potency [4] | outcome [7] | Potency [9] | outcome [10] | max response [15] 13.3% and -13.6% | Potency [17] | Potency [18]

Cc1c(N=C=O)cccc1N=C=O
inactive: outcome [19] | outcome [3] | Potency [6] | outcome [10] | max response [15] 6.11% and -21.4% | Potency [16] | activation [11] -0.751% and -0.0469% | Potency [17]

COC(=O)c1ccc(C=O)cc1
inactive: Potency [1] > 92 µM | outcome [3] | Potency [13] | Potency [14] | outcome [7] | Potency [9] | outcome [10] | Potency [16] | activation [11] -1.54%
6.11% and 19.8%: max response [8]

NC1=NC(S)C2N=CN=C2N1 (configuration not stated)
active: Potency [4] 7.94 µM | Potency [5] 10 µM | Potency [18] 66.8 µM
inactive: outcome [19] | outcome [20] | max response [15] 2.23% | activation [11] 0.298%

CCCN(CCC)C(=O)SCC
inactive: Potency [1] > 92 µM | activity change, negative = cytotoxicity [2] 6.23% | outcome [3] | Potency [13] | Potency [5] | Potency [6] | outcome [10] | max response [15] 13.3% and -9.15% | Potency [16] | Potency [17]

Clc1cc(Cl)c(Cl)cc1Cl
inactive: activity change, negative = cytotoxicity [2] -8.1% | Potency [13] | Potency [4] | Potency [14] | Potency [9] | outcome [10] | max response [15] 6.25% and -33.5% | activation [11] 0.515% and -2%
10.3% and -6.5%: max response [8]
